# Results reported in ChEMBL document CHEMBL4296182, “CO-ADD screening of NIH NCI Diversity Set V”.
# For part of these data: Results with a measured potency or affinity are listed apart.
# How the values were obtained:
# Staphylococcus aureus = test: Antibacterial activity against Staphylococcus aureus MRSA ATCC 43300 (CO-ADD:GP_020); MIC in CAMBH media using NBS plates, by Resazurin F(560/590); format: functional; settings: Concentration 20 uM, ASSAY_TEST Inhibition of Bacterial Growth, detection method Resazurin, Fluorescence (ex560/em590), MEDIA CAMHB, plate type 384well, CORNING #3640, time 18 hr
# Acinetobacter baumannii = test: Antibacterial activity against Acinetobacter baumannii ATCC 19606 (CO-ADD:GN_034); MIC in CAMBH media using NBS plates, by Resazurin F(560/590); format: functional; settings: Concentration 20 uM, ASSAY_TEST Inhibition of Bacterial Growth, detection method Resazurin, Fluorescence (ex560/em590), MEDIA CAMHB, plate type 384well, CORNING #3640, time 18 hr
# Escherichia coli = test: Antibacterial activity against Escherichia coli ATCC 25922 (CO-ADD:GN_001); MIC in CAMBH media using NBS plates, by Resazurin F(560/590); format: functional; settings: Concentration 20 uM, ASSAY_TEST Inhibition of Bacterial Growth, detection method Resazurin, Fluorescence (ex560/em590), MEDIA CAMHB, plate type 384well, CORNING #3640, time 18 hr
# Klebsiella pneumoniae = settings: Concentration 20 uM; ASSAY_TEST Inhibition of Bacterial Growth; detection method Absorption (OD600); MEDIA CAMHB; plate type 384well; NBS; CORNING #3640; time 18 hr
# Candida albicans = settings: 20 µM
# Cryptococcus neoformans = settings: Concentration 20 uM; ASSAY_TEST Inhibition of Fungal Growth; detection method Resazurin; Absorption (OD600-OD570); plate type 384well; NBS; CORNING #3640
compound,measurement,setting,value
CC(=O)NCCCOc1ccc([N+](=O)[O-])cc1Cl,Inhibition,Staphylococcus aureus,3.67%
same,Inhibition,Acinetobacter baumannii,-1.89%
same,Inhibition,Escherichia coli,11.85%
same,Inhibition,Klebsiella pneumoniae,3.56%
same,Inhibition,Candida albicans,0.9%
same,Inhibition,Cryptococcus neoformans,-4.3%
CCOC(=O)CCCN(c1[nH]c(C)c(C)c1C#N)S(=O)(=O)c1ccc(C)cc1,Inhibition,Staphylococcus aureus,20.71%
same,Inhibition,Acinetobacter baumannii,-4.29%
same,Inhibition,Escherichia coli,15.68%
same,Inhibition,Klebsiella pneumoniae,14.1%
same,Inhibition,Candida albicans,-2.66%
same,Inhibition,Cryptococcus neoformans,-4.37%
C#Cc1cccc(NC(=O)c2ccc(Cl)cc2Cl)c1,Inhibition,Staphylococcus aureus,1.84%
same,Inhibition,Acinetobacter baumannii,-16.25%
same,Inhibition,Escherichia coli,7.38%
same,Inhibition,Klebsiella pneumoniae,6.81%
same,Inhibition,Candida albicans,7.69%
same,Inhibition,Cryptococcus neoformans,-7.06%
O=C1CSC(c2cccs2)N1c1nncs1 (stereo not given),Inhibition,Staphylococcus aureus,13.4%
same,Inhibition,Acinetobacter baumannii,-18.82%
same,Inhibition,Escherichia coli,13.34%
same,Inhibition,Klebsiella pneumoniae,3.03%
same,Inhibition,Candida albicans,-0.07%
same,Inhibition,Cryptococcus neoformans,-10.32%
CCOC(=O)Cc1csc2nc(-c3ccccc3)nn12,Inhibition,Staphylococcus aureus,-0.44%
same,Inhibition,Acinetobacter baumannii,-7.19%
same,Inhibition,Escherichia coli,5.98%
same,Inhibition,Klebsiella pneumoniae,-2.91%
same,Inhibition,Candida albicans,3.06%
same,Inhibition,Cryptococcus neoformans,-9.7%
Clc1ccc2nc3ccccc3cc2c1,Inhibition,Staphylococcus aureus,16.29%
same,Inhibition,Acinetobacter baumannii,9.09%
same,Inhibition,Escherichia coli,4.02%
same,Inhibition,Klebsiella pneumoniae,9.96%
same,Inhibition,Candida albicans,5.41%
same,Inhibition,Cryptococcus neoformans,-4.77%
COc1cnc(SC)nc1Nc1ccc(C#N)cc1,Inhibition,Staphylococcus aureus,3.83%
same,Inhibition,Acinetobacter baumannii,28.01%
same,Inhibition,Escherichia coli,14.33%
same,Inhibition,Klebsiella pneumoniae,23.54%
same,Inhibition,Candida albicans,4.47%
same,Inhibition,Cryptococcus neoformans,-3.99%
Oc1ccc2ccc3[nH]cnc3c2c1,Inhibition,Staphylococcus aureus,14.46%
same,Inhibition,Acinetobacter baumannii,-12.2%
same,Inhibition,Escherichia coli,3.66%
same,Inhibition,Klebsiella pneumoniae,6.42%
same,Inhibition,Candida albicans,-0.74%
same,Inhibition,Cryptococcus neoformans,-8.68%
CC(C)NC(=O)Nc1cccc(Cl)c1,Inhibition,Staphylococcus aureus,12.4%
same,Inhibition,Acinetobacter baumannii,7.15%
same,Inhibition,Escherichia coli,6.41%
same,Inhibition,Klebsiella pneumoniae,8.52%
same,Inhibition,Candida albicans,-1.88%
same,Inhibition,Cryptococcus neoformans,-9.01%
Cc1cccc(C)c1NC(=O)NCc1ccco1,Inhibition,Staphylococcus aureus,-11.45%
same,Inhibition,Acinetobacter baumannii,7.13%
same,Inhibition,Escherichia coli,6.33%
same,Inhibition,Klebsiella pneumoniae,8.14%
same,Inhibition,Candida albicans,2.89%
same,Inhibition,Cryptococcus neoformans,-10.4%
CSc1nc(C)cc(S)n1,Inhibition,Staphylococcus aureus,0.72%
same,Inhibition,Acinetobacter baumannii,-7.16%
same,Inhibition,Escherichia coli,3.46%
same,Inhibition,Klebsiella pneumoniae,5.27%
same,Inhibition,Candida albicans,18.9%
same,Inhibition,Cryptococcus neoformans,-4.48%
O=C(Cn1nnc(N2CCCCC2)n1)N/N=C/c1ccccc1O,Inhibition,Staphylococcus aureus,17.81%
same,Inhibition,Acinetobacter baumannii,3.41%
same,Inhibition,Escherichia coli,7.77%
same,Inhibition,Klebsiella pneumoniae,2.1%
same,Inhibition,Candida albicans,-0.19%
same,Inhibition,Cryptococcus neoformans,-9.12%
COc1cc(NC(=O)CCl)ccc(=O)c1,Inhibition,Staphylococcus aureus,-5.48%
same,Inhibition,Acinetobacter baumannii,6.09%
same,Inhibition,Escherichia coli,9.48%
same,Inhibition,Klebsiella pneumoniae,4.54%
same,Inhibition,Candida albicans,1.92%
same,Inhibition,Cryptococcus neoformans,-8.46%
NNC(=O)Cc1cc(O)[nH]n1,Inhibition,Staphylococcus aureus,0.66%
same,Inhibition,Acinetobacter baumannii,-1.89%
same,Inhibition,Escherichia coli,4.91%
same,Inhibition,Klebsiella pneumoniae,-1.33%
same,Inhibition,Candida albicans,1.93%
same,Inhibition,Cryptococcus neoformans,-9.5%
O=c1nc(Oc2ccccc2)nc2ncccn12,Inhibition,Staphylococcus aureus,18.68%
same,Inhibition,Acinetobacter baumannii,13.4%
same,Inhibition,Escherichia coli,27.8%
same,Inhibition,Klebsiella pneumoniae,4.93%
same,Inhibition,Candida albicans,7.13%
same,Inhibition,Cryptococcus neoformans,-13.98%
CCOC(=O)C1C(=O)C(=O)N(C(C)C)C1C(=O)OCC (stereo not given),Inhibition,Staphylococcus aureus,9.9%
same,Inhibition,Acinetobacter baumannii,14.67%
same,Inhibition,Escherichia coli,-8.18%
same,Inhibition,Klebsiella pneumoniae,12.15%
same,Inhibition,Candida albicans,4.37%
same,Inhibition,Cryptococcus neoformans,17.48%
CCOc1nsc(OCC)n1,Inhibition,Staphylococcus aureus,10.98%
same,Inhibition,Acinetobacter baumannii,-19.84%
same,Inhibition,Escherichia coli,11.82%
same,Inhibition,Klebsiella pneumoniae,-1.83%
same,Inhibition,Candida albicans,5.3%
same,Inhibition,Cryptococcus neoformans,-10.38%
c1ccc(-n2nnnc2-c2cccc3ccccc23)cc1,Inhibition,Staphylococcus aureus,11.74%
same,Inhibition,Acinetobacter baumannii,8.55%
same,Inhibition,Escherichia coli,-5.59%
same,Inhibition,Klebsiella pneumoniae,3.86%
same,Inhibition,Candida albicans,8.07%
same,Inhibition,Cryptococcus neoformans,-9.54%
CC12CCC(/C(=N/c3ccc(/N=C4\C(=O)C5(C)CCC4C5(C)C)cc3)C1=O)C2(C)C,Inhibition,Staphylococcus aureus,-7.11%
same,Inhibition,Acinetobacter baumannii,-9.62%
same,Inhibition,Escherichia coli,14.23%
same,Inhibition,Klebsiella pneumoniae,11.61%
same,Inhibition,Candida albicans,0.19%
same,Inhibition,Cryptococcus neoformans,-4.9%
CC(C)=CCC/C(C)=C\C(N)=O,Inhibition,Staphylococcus aureus,-1.13%
same,Inhibition,Acinetobacter baumannii,-1.29%
same,Inhibition,Escherichia coli,11.31%
same,Inhibition,Klebsiella pneumoniae,-1.44%
same,Inhibition,Candida albicans,-0.52%
same,Inhibition,Cryptococcus neoformans,-3.28%
